In ChEMBL document CHEMBL3988442, “University of Dundee, Small-Polar-MMV Screening Library” (2021):
Screen size: about 48,000 compounds; about 13,000 (27%) showed an effect of 50% or more. The list shows a part of the results.

Test system: Wolbachia pipientis
Assay: Anti-Wolbachia Cell-Based Screen
Type: functional
Parameters: scale not given: in the data most compounds retested in dose-response had high values
Details: 5 µM

Q: How did the “Percent Effect” value turn out when `Cc1nnc(SCCCNC(=O)c2ccc3c(c2)OCO3)s1` was run?
A: -1.096%

Q: For `Cc1ccccc1S(=O)(=O)N1CCc2c(ncnc2N(C)C)C1`, which “Percent Effect” value is on record?
A: -0.5839%

Q: For `OCC1CCCCN1CCn1ccnc1-c1ccc2c(c1)OCCO2` (stereo unspecified), which “Percent Effect” value is on record?
A: 3.348%

Q: `COc1ccc(-c2noc([C@@H]3C[C@@H](O)CN3C3CCOCC3)n2)cc1` was tested. Which “Percent Effect” value did it give?
A: 13.77%

Q: How did the “Percent Effect” value turn out when `O=C(O)C(F)(F)F.O=C(O)C(F)(F)F.O=C1CC[C@]2(CC[C@@H](NC3CCOC3)CC2)N1Cc1ccncc1` (stereo partly specified) was run?
A: -47.26%

Q: With `CSc1ncccc1C(=O)NC(C)c1cccc(N2CCOC2=O)c1` (stereo unspecified) as the compound, how does the “Percent Effect” value read?
A: 5.443%

Q: With `Oc1ccc(-c2c(-c3ccccc3)ncn2C[C@H]2CCCN2)cc1` as the compound, how does the “Percent Effect” value read?
A: -6.352%

Q: `Cc1ccc(CNC2CC3(CCN(CCO)CC3)c3ccccc32)s1.O=C(O)C(F)(F)F.O=C(O)C(F)(F)F` (stereo unspecified) was tested. Which “Percent Effect” value did it give?
A: 107.2%

Q: How did the “Percent Effect” value turn out when `CN(CC(F)F)C(=O)c1cn(-c2ccc(Br)cc2)cn1` was run?
A: 1.903%

Q: `CCCC(Nc1c(C#N)c(=O)n(C)c(=O)n1C)c1ccc(F)cc1F` (stereo unspecified) was tested. Which “Percent Effect” value did it give?
A: -0.1424%

Q: Which “Percent Effect” value does the source give for `Cc1ccc(S(C)(=O)=O)cc1C(=O)N1CCCC(n2cncn2)C1` (stereo unspecified) here?
A: 123.8%

Q: How did the “Percent Effect” value turn out when `Cn1cc(C(=O)CC2CCCN2C(=O)c2ccc(Cl)o2)cn1` (stereo unspecified) was run?
A: 3.308%

Q: How did the “Percent Effect” value turn out when `Cc1nn(C)c(C)c1C1CCCN1Cc1noc(C2CC2)n1` (stereo unspecified) was run?
A: 0.5745%

Q: For `COCCc1noc(CN2CCCC2Cn2cccn2)n1` (stereo unspecified), which “Percent Effect” value is on record?
A: 82.73%

Q: For `CC(C1CCN(Cc2cccc(OC(F)F)c2)CC1)N1CCOCC1` (stereo unspecified), which “Percent Effect” value is on record?
A: 4.738%

Q: `CCn1cnnc1C1CCN(C(=O)COc2ccccc2OC)CC1` was tested. Which “Percent Effect” value did it give?
A: 7.042%

Q: How did the “Percent Effect” value turn out when `CN(Cc1n[nH]c2c1CCCC2)c1cc(N2CCOCC2)nc(N)n1` was run?
A: 14.47%

Q: With `Cc1nn(C)c2nc(N3CCNC(=O)C3Cc3ccccc3)sc12` (stereo unspecified) as the compound, how does the “Percent Effect” value read?
A: 4.207%

Q: `CO[C@H]1CN(C(=O)c2ccc[nH]2)[C@@H]2COC[C@H]12` was tested. Which “Percent Effect” value did it give?
A: 98.6%

Q: Which “Percent Effect” value does the source give for `Cc1cnc(CN(C)C2CCN(CCc3ccccn3)CC2)cn1` here?
A: 10.61%

Q: Which “Percent Effect” value does the source give for `O=C(CCn1c(=O)oc2ccccc21)NCC(O)c1ccc(Cl)cc1` (stereo unspecified) here?
A: 131.9%

Q: With `CC(C)N1CCC(Nc2ccn(CCC#N)n2)C1=O` (stereo unspecified) as the compound, how does the “Percent Effect” value read?
A: 1.087%

Q: `CCC1CN(C(=O)c2ccccc2N2CCCC2)CCN1C(C)C` (stereo unspecified) was tested. Which “Percent Effect” value did it give?
A: -3.455%

Q: With `CN(C(=O)COc1ccc(F)cc1)[C@@H]1CS(=O)(=O)C[C@H]1O` as the compound, how does the “Percent Effect” value read?
A: 1.163%

Q: For `CCOc1ccc(Oc2cc(CN)ccn2)cc1`, which “Percent Effect” value is on record?
A: 101.1%

Q: With `Cc1ccccc1C(=O)N1CCC2(CCC(C(=O)NCC3CC3)O2)CC1` (stereo unspecified) as the compound, how does the “Percent Effect” value read?
A: 104%

Q: For `Cc1cnc2c(S(=O)(=O)NC(=O)C(C)OCC3CC3)cccc2c1` (stereo unspecified), which “Percent Effect” value is on record?
A: -0.9774%

Q: With `Cl.Cl.Cn1cc(C(=O)NCc2cncc3c2CCN(c2ccccn2)C3)cn1` as the compound, how does the “Percent Effect” value read?
A: 91.67%

Q: For `O=C1CCC(=O)N1c1nn(Cc2cccc(F)c2)cc1Cl`, which “Percent Effect” value is on record?
A: 81.78%

Q: With `CCCc1nnsc1C(=O)N1CCN(CC(O)c2ccco2)CC1.Cl` (stereo unspecified) as the compound, how does the “Percent Effect” value read?
A: -2.42%

Q: Which “Percent Effect” value does the source give for `Fc1cnc(N2CC[C@@H]3O[C@@H](COCc4cccnc4)CC[C@@H]32)nc1.O=C(O)C(F)(F)F` here?
A: -5.936%

Q: Which “Percent Effect” value does the source give for `CC(O)c1cn(CC2CCN(C(=O)CN(C)C(C)C)CC2)nn1` (stereo unspecified) here?
A: -14.32%

Q: With `O=C(NCCCn1ccnc1)N1CCCC1c1ccncc1` (stereo unspecified) as the compound, how does the “Percent Effect” value read?
A: 0.09304%

Q: Which “Percent Effect” value does the source give for `O=C(O)C(F)(F)F.O=S(=O)(NC1CCC12CCN(CC1CC1)CC2)c1ccccc1` (stereo unspecified) here?
A: 2.266%

Q: Which “Percent Effect” value does the source give for `CN(Cc1ccc2c(c1)OCCO2)c1ncc(S(N)(=O)=O)s1` here?
A: -17.53%

Q: `CSCCc1n[nH]c2c1CN(S(=O)(=O)c1c(C)nn(C)c1C)CC2` was tested. Which “Percent Effect” value did it give?
A: -3.086%

Q: How did the “Percent Effect” value turn out when `CCS(=O)(=O)N1C[C@H]2CCC[C@@]2(COc2ccccn2)C1.O=C(O)C(F)(F)F` was run?
A: 18.76%

Q: With `CCCc1n[nH]c(C2CN(CCc3cccs3)CCO2)n1` (stereo unspecified) as the compound, how does the “Percent Effect” value read?
A: 119.2%

Q: Which “Percent Effect” value does the source give for `N#CCSCCCN1CCN(C(=O)c2ccccc2F)CC1` here?
A: 105.1%

Q: `Cc1nnsc1CN(C)C(=O)CCn1cnc2ccccc21` was tested. Which “Percent Effect” value did it give?
A: -11.62%

Q: Which “Percent Effect” value does the source give for `Cc1cnn(CC2CCCN2c2ncnc3ccccc23)c1` (stereo unspecified) here?
A: -22.63%

Q: For `CSCC(C)(O)CNC(=O)c1cccc(Cl)c1Cl` (stereo unspecified), which “Percent Effect” value is on record?
A: -18.01%

Q: How did the “Percent Effect” value turn out when `CN(C)Cc1cnc2n1CCN(Cc1ccsc1)CC2.O=C(O)C(F)(F)F.O=C(O)C(F)(F)F` was run?
A: -11.04%

Q: How did the “Percent Effect” value turn out when `Cc1nc(-c2cnn(C)c2)nc2c1CN(C(=O)c1cccnc1)CC2` was run?
A: -2.218%

Q: `CCC(NC(=O)NCc1nncn1CC)c1ccc(OC)cc1` (stereo unspecified) was tested. Which “Percent Effect” value did it give?
A: -10.18%

Q: How did the “Percent Effect” value turn out when `CCN(Cc1c(F)cccc1F)Cn1nc(C)c2c(C)onc2c1=O` was run?
A: 127.8%

Q: With `CCCN1CCC(NC(=O)NCCc2nc(CC)c(C)s2)CC1` as the compound, how does the “Percent Effect” value read?
A: 16.1%

Q: With `NC(=O)C(NC(=O)CSCc1ccc(Cl)s1)c1ccccc1` (stereo unspecified) as the compound, how does the “Percent Effect” value read?
A: 12.02%

Q: With `O=C(O)C(F)(F)F.O=C(O)C(F)(F)F.c1ccc(OCc2nnc3n2CCN(Cc2ccco2)C3)nc1` as the compound, how does the “Percent Effect” value read?
A: 6.411%

Q: How did the “Percent Effect” value turn out when `CCc1ncc(CNCc2cccnc2N(C)C)cn1` was run?
A: 101.7%

Q: `CC(=O)c1ccc(N2CCN(C(=O)c3cnn4c3OCCC4)CC2)cc1` was tested. Which “Percent Effect” value did it give?
A: 108.1%

Q: Which “Percent Effect” value does the source give for `COc1cc(-c2n[nH]c(CC#N)n2)cc(OC)c1OC` here?
A: 137.1%

Q: How did the “Percent Effect” value turn out when `CCN(Cc1cccc(NC(=O)COC)c1)C(C)=O` was run?
A: -0.3601%

Q: How did the “Percent Effect” value turn out when `COCCCN1CC2(CCC1=O)CCN(Cc1cc(C)no1)CC2` was run?
A: -12.58%

Q: `COC(=O)c1ccc(NC(=O)[C@@H]2CCCN2C(=O)c2ccco2)s1` was tested. Which “Percent Effect” value did it give?
A: -1.409%

Q: How did the “Percent Effect” value turn out when `COc1cc(OC)nc(N2CCC3(CC2)OCCCC3O)n1` (stereo unspecified) was run?
A: -8.22%

Q: Which “Percent Effect” value does the source give for `CC(C)(C)OC(=O)N1CCCN(c2nnc(C3CC3)s2)CC1` here?
A: 1.365%

Q: With `COc1ccc(OC)c(-c2csc(-c3cccc(C(=O)O)c3)n2)c1` as the compound, how does the “Percent Effect” value read?
A: -14.75%

Q: Which “Percent Effect” value does the source give for `O=C(O)C(F)(F)F.O=C([C@H]1C[C@H]2OCC[C@H]2N(C(=O)c2ccccn2)C1)N1CCCCO1` here?
A: -2.538%

Q: Which “Percent Effect” value does the source give for `Cc1ccc(-c2cc(N)c(=O)n(C(C)C(N)=O)n2)o1` (stereo unspecified) here?
A: 92.46%

Q: For `Cc1cc(NC(=O)C(C)N2CCN(c3nccs3)CC2)on1` (stereo unspecified), which “Percent Effect” value is on record?
A: -1.934%

Q: For `CC(C)(C)C(=O)NCCC(=O)NS(=O)(=O)c1cccnc1`, which “Percent Effect” value is on record?
A: 1.555%

Q: `Cc1cc(C[C@@H]2CCC[C@H]2NCc2c[nH]nc2-c2ccccc2)on1.O=C(O)CC(O)(CC(=O)O)C(=O)O` was tested. Which “Percent Effect” value did it give?
A: 114%

Q: Which “Percent Effect” value does the source give for `CCS(=O)(=O)N1CCOC2(CCCN(c3ccccn3)C2)C1.O=C(O)C(F)(F)F` (stereo unspecified) here?
A: -10.79%

Q: For `CC(C)n1nc(CN2CCOCC2)c2c1CN(C(=O)c1ccno1)C2.O=C(O)C(F)(F)F`, which “Percent Effect” value is on record?
A: 102.9%

Q: With `CCCn1ncc(CN2CCCCC2CCCOC)c1C` (stereo unspecified) as the compound, how does the “Percent Effect” value read?
A: -0.2831%

Q: Which “Percent Effect” value does the source give for `CCOc1cccc(C(=O)N2CCN(c3nccc(OC)n3)CC2)c1` here?
A: -0.7298%

Q: How did the “Percent Effect” value turn out when `CCC(Nc1nnnn1-c1ccccc1)C(=O)Nc1ccccc1C` (stereo unspecified) was run?
A: -5.481%

Q: Which “Percent Effect” value does the source give for `O=C(Nc1ccccc1)C1=NOC2(CCCN(C(=O)N3CCCC3)C2)C1` (stereo unspecified) here?
A: 131.1%

Q: For `COc1ncnc2c1CCN(Cc1cccc(C)n1)CC2`, which “Percent Effect” value is on record?
A: 95.16%

Q: With `N#Cc1cccnc1N1CCCC(CO)(Cc2cccc(Cl)c2)C1` (stereo unspecified) as the compound, how does the “Percent Effect” value read?
A: -4.475%

Q: Which “Percent Effect” value does the source give for `CNS(=O)(=O)c1ccc(C(=O)N2CCCC(n3cccn3)C2)cc1` (stereo unspecified) here?
A: -7.031%

Q: How did the “Percent Effect” value turn out when `CC(C)(C)c1ccc2c(c1)CCN2C(=O)c1[nH]c(=O)[nH]c(=O)c1N` was run?
A: 1.564%

Q: For `Cn1ccnc1CN1CCC2(CC1)CN(c1ccccc1)C(=O)CO2.O=C(O)C(F)(F)F`, which “Percent Effect” value is on record?
A: -5.115%

Q: With `CN(Cc1ccco1)C(=O)[C@H]1CSCN1C(=O)OC(C)(C)C` as the compound, how does the “Percent Effect” value read?
A: 12.78%

Q: With `O=C(CC(F)(F)F)NCC(O)c1ccc2ccccc2c1` (stereo unspecified) as the compound, how does the “Percent Effect” value read?
A: -2.994%
